Molecules are shown by their SMILES. Several values for one entry are separate records, joined by “and”; a condition that tells them apart may be missing. Equal values may be shown once. Records with an inconclusive call do not appear. Activity calls are given as the source filed them. Unless noted, calls come from the whole dose curve; as a rule, active = well fitted curve in the direction sought with a large enough effect; inconclusive = small, poorly fitted or top-dose-only effect, or another doubt; inactive = no such curve, though single readings can be large; an effect the other way counts as inactive or inconclusive.

The text below walks through data of PubChem BioAssay (NCATS).

The target of assay [1] is Cytochrome P450 2D6 (Homo sapiens) (UniProt P10635). Description: Cytochrome P450 family 2 subfamily D member 6 (CYP2D6) small molecule antagonists: luciferase biochemical (cell-free) qHTS assay (AID 1645840; active = well fitted curve in the direction sought with a large enough effect in the repeat runs; an effect the other way counts as inactive or inconclusive; note: nearly all actives have a fitted effect of over 55% in size; note: potency is the fitted concentration of half-maximal effect). The gist of the method:
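P450-Glo CYP2D6 system: proluciferin substrate converted by enzyme to luciferin, read by luminescence proportional to activity. Enzyme-substrate mix with compound 10 min at room temperature, then NADPH regeneration 1 h before detection reagent.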
In general terms: qHTS replaces the single test concentration by a dilution series.

Assay [2] addresses Cytochrome P450 2C9 (Homo sapiens) (UniProt P11712). Description: Cytochrome P450 family 2 subfamily C member 9 (CYP2C9) small molecule antagonists: luciferase biochemical (cell-free) qHTS assay (AID 1645842; active = well fitted curve in the direction sought with a large enough effect in the repeat runs; an effect the other way counts as inactive or inconclusive; note: nearly all actives have a fitted effect of over 55% in size; note: potency is the fitted concentration of half-maximal effect). The gist of the method: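 P450-Glo CYP2C9 system: proluciferin substrate with enzyme in mix containing 0.4% BSA, 10 min at room temperature, then NADPH regeneration solution added and incubated 1 h at 37C. Detection reagent stopped reaction; luminescence read after 20 min as RLU.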

Assay [3] is described as follows: Primary redox qHTS assay for identification of artifact compounds. (AID 1845223).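 Note: 0% = DMSO and 100% = reference compound.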 In short, it runs like this:
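Redox-cycling detection via DTT (250 uM final) oxidation coupled to Amplex Red (25 uM)/HRP (250 mU/mL) in HBSS. 15 min preincubation plus 30 min after DTT, room temperature. Ex/Em 525/598 nm; 4-parameter Hill fit against DMSO and 10 uM DA3003.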

The test system of a further assay is HEK293. Description: Cytotoxic Profiling of Annotated Libraries Using Quantitative High-Throughput Screening (AID 1296008). For max response: % is set by controls: 0 for no effect and ±100 for the full control effect. Note: nearly all actives have a fitted effect of over 60% in size. Note: potency is the fitted concentration of half-maximal effect. The note with it: Five cell lines viability, CellTiter-Glo ATP luminescence, 48-72 h; max response: stronger effect = lower value. In short, it runs like this: (§1)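 Compounds were pin-transferred onto cells and incubated 48 or 72 hr at 37 degree Celsius, 95% humidity. CellTiter-Glo was added, plates sat 10 min at room temperature, then ATP-coupled luminescence was imaged as the viability read-out.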

A further assay relates to NIH3T3. The description is as above. The settings on record: Five cell lines viability, CellTiter-Glo ATP luminescence, 48-72 h; max response: stronger effect = lower value. In short, it runs like this:
as §1
For orientation: ATP-based viability assays read luminescence as a measure of living cells.

Another assay deals with C33A. Description: Primary qHTS to identify gynecologic anti-cancer compounds using libraries of approved drugs and bioactive compounds (AID 1345084). Note: % is set by controls: 0 for no effect and ±100 for the full control effect; nearly all actives have a fitted effect of over 55% in size. The note with it: Gynecologic cancer cell panel viability, ATPlite luminescence, 48 h; series mostly up to 57.5 µM. In short, it runs like this:
(§2)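 ATP-based viability (ATPlite), 1,000 cells/well, 16 h pre-incubation, 48 h compound at 37 C, 5% CO2, 15 min RT before read.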

The subject of the next assay is CAOV3. The assay is described as above. The settings on record: Gynecologic cancer cell panel viability, ATPlite luminescence, 48 h; series mostly up to 57.5 µM. The gist of the method:
as §2

A further assay deals with Es-2. The assay is described as above. The settings on record: Gynecologic cancer cell panel viability, ATPlite luminescence, 48 h; series mostly up to 57.5 µM. The gist of the method: as §2
In a further assay the test system is HeLa. The description is as above. The note with it: Gynecologic cancer cell panel viability, ATPlite luminescence, 48 h; series mostly up to 57.5 µM. In short, it runs like this:
as §2

The test system of a further assay is Hek293T. The description is as above. The note with it: Gynecologic cancer cell panel viability, ATPlite luminescence, 48 h, control line for the selectivity index; series mostly up to 57.5 µM. The gist of the method: as §2
The next assay relates to PA-1. The assay is described as above. The note with it: Gynecologic cancer cell panel viability, ATPlite luminescence, 48 h; series mostly up to 57.5 µM. The gist of the method: as §2
A further assay concerns SKOV3. The assay is described as above. The note with it: Gynecologic cancer cell panel viability, ATPlite luminescence, 48 h; series mostly up to 57.5 µM. In short, it runs like this: as §2
The subject of another assay is Tov112D. Described as above. The settings on record: Gynecologic cancer cell panel viability, ATPlite luminescence, 48 h; series mostly up to 57.5 µM. The gist of the method: as §2
The nature of assay [4]: Cytotoxicity counterscreen for inhibitors of SARS-CoV-2 cell entry (AID 1645845; calls by dose curve; note: nearly all actives have a fitted effect of over 50% in size; note: potency is the fitted concentration of half-maximal effect). In short, it runs like this: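 After a 15 min room-temperature ATPLite 1step step, luminescence reflected ATP remaining in HEK293-ACE2 cells exposed to compound for 1 h plus 48 h at 37 C, with percent activity set by cell and no-cell controls.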
Assay [5] in a line: qHTS drug screen for cell cycle checkpoint inhibitors in PARPi-resistant BRCA-mutant ovarian cancer cell lines. (AID 1963452; calls by dose curve). The settings on record: PEO1/OlaR viability, CellTiter-Glo luminescence, 96 h, stronger effect = lower value. In short, it runs like this: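 PEO1, PEO4 and PEO1/OlaR ovarian cancer cells, 600 per well, exposed 96 h at 37C to a dilution series. Viability read by CellTiter-Glo luminescence, normalized to DMSO and empty wells; activity summarized as Z-AUC.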

The nature of assay [6]: Drug repurposing screens with cells derived from glioblastoma tumor samples (AID 1345199). Note: % is set by controls: 0 for no effect and ±100 for the full control effect; nearly all actives have a fitted effect of over 40% in size. The note with it: GBM patient neurospheres viability, ATP luminescence, 48 h; Potency: tumour line A; series mostly up to 45.9 µM. The gist of the method:
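Primary testing used CD133+ neurospheres from four GBM patients, seven concentrations, 48 h exposure and ATP-based viability; confirmation added three slower-growing patient lines.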

Assay [7] in a line: Primary qHTS for Huh7 cytotoxicity: counterscreen for inhibitors of MERS-S pseudotyped particle cell entry (AID 1479147; calls by dose curve). The note with it: outcome: dose series up to 57.1 µM unless noted.
Assay [8] is described as follows: Primary qHTS for Vero E6 cytotoxicity: counterscreen for inhibitors of SARS-S pseudo-typed particle cell entry (AID 1479150; calls by dose curve). The settings on record: outcome: dose series up to 57.1 µM unless noted.
Assay [9] addresses Luciferin 4-monooxygenase (Photinus pyralis) (UniProt P08659). Description: Biochemical firefly luciferase enzyme assay for NPC (AID 624030). Note: nearly all actives have a fitted effect of over 70% in size. Note: potency is the fitted concentration of half-maximal effect. In short, it runs like this:
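Counter-screen for direct inhibition of the luciferase enzyme by approved-drug library compounds, run at 10 nM enzyme in 50 mM Tris acetate (final). Luminescence was read within 5 min of enzyme-buffer addition and normalized to PTC124 versus DMSO (0%).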

Chain of Cytochrome P450 2D6 (Homo sapiens) (P10635 whole entry, looked up): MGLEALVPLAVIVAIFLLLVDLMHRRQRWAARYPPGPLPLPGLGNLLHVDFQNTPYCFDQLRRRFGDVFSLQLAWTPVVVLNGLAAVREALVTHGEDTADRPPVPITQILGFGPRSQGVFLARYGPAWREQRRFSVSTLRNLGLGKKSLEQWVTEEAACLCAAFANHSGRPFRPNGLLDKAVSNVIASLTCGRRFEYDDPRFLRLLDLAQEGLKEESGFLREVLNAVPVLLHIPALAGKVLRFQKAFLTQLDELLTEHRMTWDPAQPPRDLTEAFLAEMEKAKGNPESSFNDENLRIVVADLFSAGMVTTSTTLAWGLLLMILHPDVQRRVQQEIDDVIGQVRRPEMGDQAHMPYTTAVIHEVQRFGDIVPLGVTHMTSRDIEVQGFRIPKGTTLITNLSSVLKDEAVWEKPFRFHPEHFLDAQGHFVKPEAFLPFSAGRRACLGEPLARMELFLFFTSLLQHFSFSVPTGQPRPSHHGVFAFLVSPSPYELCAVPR
Chain of Luciferin 4-monooxygenase (Photinus pyralis) (P08659 whole entry, looked up): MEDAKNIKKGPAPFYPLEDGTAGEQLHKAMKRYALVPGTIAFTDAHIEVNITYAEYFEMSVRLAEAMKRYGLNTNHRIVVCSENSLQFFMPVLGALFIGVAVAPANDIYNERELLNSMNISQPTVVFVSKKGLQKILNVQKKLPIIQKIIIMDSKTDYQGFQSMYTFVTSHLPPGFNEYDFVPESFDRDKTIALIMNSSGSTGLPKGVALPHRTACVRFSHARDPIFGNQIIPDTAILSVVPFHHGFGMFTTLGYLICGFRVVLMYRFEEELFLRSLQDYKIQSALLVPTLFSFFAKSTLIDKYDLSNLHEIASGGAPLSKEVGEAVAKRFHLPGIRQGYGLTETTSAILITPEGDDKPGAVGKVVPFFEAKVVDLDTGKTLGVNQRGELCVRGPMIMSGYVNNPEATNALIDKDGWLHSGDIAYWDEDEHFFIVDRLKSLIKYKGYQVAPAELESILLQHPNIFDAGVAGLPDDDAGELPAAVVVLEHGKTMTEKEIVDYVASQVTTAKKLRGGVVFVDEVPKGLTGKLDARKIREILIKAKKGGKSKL
Chain of Cytochrome P450 2C9 (Homo sapiens) (P11712 whole entry, looked up): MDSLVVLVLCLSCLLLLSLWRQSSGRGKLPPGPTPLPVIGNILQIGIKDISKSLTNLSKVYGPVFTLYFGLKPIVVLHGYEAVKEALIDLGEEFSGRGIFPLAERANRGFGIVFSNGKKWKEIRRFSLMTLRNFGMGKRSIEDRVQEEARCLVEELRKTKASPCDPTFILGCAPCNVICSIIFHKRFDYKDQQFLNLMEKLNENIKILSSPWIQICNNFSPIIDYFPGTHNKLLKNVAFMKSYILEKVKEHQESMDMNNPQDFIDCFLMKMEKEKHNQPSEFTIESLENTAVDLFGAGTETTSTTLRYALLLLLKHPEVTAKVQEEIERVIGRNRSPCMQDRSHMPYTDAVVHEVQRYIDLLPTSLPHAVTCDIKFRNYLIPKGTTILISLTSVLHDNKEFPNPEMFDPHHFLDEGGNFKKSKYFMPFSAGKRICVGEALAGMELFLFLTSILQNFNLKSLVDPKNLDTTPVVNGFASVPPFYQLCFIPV

`C[C@H]1CN(Cc2ccc(CC(=O)N3CCC(Nc4cccc(F)c4)CC3)cc2)CCN1`: the Potency in assay [1] is 12 µM (active); with HEK293, 18.4 µM (active); with NIH3T3, 20.6 µM (active). Also, the Potency result (in [2]; in [3]; in the assay on C33A; in the assay on CAOV3; in the assay with Es-2; in the assay on HeLa) was “inactive” in each case. In addition, the Potency result in the assay on Hek293T, with PA-1, in the assay with SKOV3 and in the assay with Tov112D was “inactive” throughout.
Consider `CC[C@H]1/C=C\C=C/C[C@@H](C)[C@H](O)[C@@](C)(O)C(=O)[C@@H](C)[C@H](O)[C@@H](C)C(=O)[C@@H](C)[C@H](O)[C@@H](C)/C=C\C(=O)O[C@@H]2[C@H](C)[C@H](CC1)O[C@]1(CC[C@H](C)[C@H](C[C@@H](C)O)O1)[C@H]2C`, for which, in assay [4], the Potency is 20 µM (active). Besides, the Z-AUC in [5] was 0.274 (inactive); in [5] (measured here: PEO1 parental Z-AUC), -2.84; in assay [5] (measured here: PEO4 Z-AUC), -2.81. Besides, in the assay with HEK293, the max response was -112% (inactive). The Potency result in the assay on PA-1 is “inactive”.
With `C[C@@H](N)C(=O)c1ccccc1`, in [6], the Potency result is “inactive”.
On to `CC(=O)[C@@]1(O)CC[C@H]2[C@@H]3CCC4=CC(=O)CC[C@]4(C)C3(F)[C@@H](O)C[C@@]21C` (some centres not stated), for which the outcome in [7] and in assay [8] was inactive. For the same molecule, the Potency result in [4] and in [6] was “inactive” in each case.
As for `CC(N)Cc1ccc2c(c1)OCO2` (configuration not stated), the Potency entry in [9] and in assay [6] was “inactive” throughout.
For `C[N+](C)(C)CC(=O)[O-]`, the Potency result in assay [9] and in [6] was “inactive” in each case.
`Clc1ccc([C@@H]2C[C@H]3CC[C@@H]2N3)cn1`: the Potency entry in assay [6] is “inactive”.
`C1CN(P2(N3CC3)=NP(N3CC3)(N3CC3)=NP(N3CC3)(N3CC3)=N2)CCO1` (configuration not stated): the Potency result in assay [9] and in [6] was “inactive” throughout.
Turning to `CN[C@@]1(c2ccccc2Cl)CCCCC1=O`, in assay [6], the Potency result is “inactive”.
With `COC(=O)[C@H]1[C@@H](OC(=O)c2ccccc2)C[C@@H]2CC[C@H]1N2C`, the outcome in assay [7] and in assay [8] was “inactive [at 114 µM]” throughout. Besides, the Potency entry in assay [4] and in assay [6] was “inactive” in each case.
Regarding `CN[C@]1(c2ccccc2Cl)CCCCC1=O`, the Potency entry in assay [6] was “inactive”.
On the same count and under the same terms, in the case of `COc1cc(C[C@H](C)N)c(OC)cc1C` it was “inactive”.
As to `CC1=CC(=O)[C@@H](O)[C@]2(C)C3[C@@H](O)[C@@H]4OC(=O)[C@@H]([C@H]4C)[C@]3(C)C(=O)[C@H](O)[C@@H]12` (some centres not stated), the Potency result (in assay [3]; in the assay on C33A; in the assay with CAOV3; in the assay with HeLa; in the assay with SKOV3) was “inactive” each time. The Potency in the assay with NIH3T3 is 2.55 µM (active).
`O=C(O)CCCO`: the Potency result in assay [9] and in [6] was “inactive” throughout.
For the molecule `CCCCNC(C)(C)[P+](=O)O`, the Potency entry in assay [1], in assay [2] and in [6] was “inactive” each time.
As for `C/C=C(\CC)C(=O)NC(N)=O`, the Potency entry in [9] and in assay [6] was “inactive” each time.
Turning to `N#Cc1ccc(N2CCN(C(=O)COc3ccc4[nH]cc(CCN)c4c3)CC2)cc1`, the Potency in assay [1] is 19 µM (active); in [2] it was 1.69 µM (active). The Potency entry with CAOV3, in the assay with Es-2, in the assay on Hek293T, in the assay on PA-1, with SKOV3 and in the assay with Tov112D was “inactive” throughout.
Regarding `CC(C)=CCN1CC[C@]2(C)c3cc(O)ccc3C[C@H]1[C@H]2C`, the molecule was classed as inactive in assay [7] and in assay [8].
For the molecule `O=Cc1ccccc1`, the Potency result in [9] and in assay [6] was “inactive” each time.
Consider `CCOP(=S)(OCC)SCSc1ccc(Cl)cc1`, for which the Potency entry in assay [9] and in assay [6] was “inactive” each time. For the same molecule, the Potency in [1] was 9.52 µM (active); in assay [2], 0.213 µM (active).
On to `O=C1CN=C(c2ccccc2)c2cc(Cl)ccc2N1`, for which the Potency entry in assay [9] and in assay [6] was “inactive” each time.
In the case of `Oc1ccc2c3c1O[C@H]1[C@@H](O)C=C[C@H]4[C@H](C2)NCC[C@@]341`, the Potency result in assay [6] is “inactive”.
For `COc1ccc(OC)c(C[C@H](C)N)c1`, the Potency entry in [9] and in assay [6] was “inactive” in each case.
On to `CCCSc1cc(OC)c(CCN)cc1OC`, for which the Potency result in assay [9] is “inactive”.
As to `COC(=O)c1ccccc1C(=O)OC`, the Potency result in assay [9], in assay [1], in assay [2] and in [6] was “inactive” in each case.
`CCOc1cc(C=O)ccc1O`: the Potency entry in [9], in assay [1], in assay [2] and in assay [6] was “inactive” each time.
On to `CN(C)CCO`, for which the Potency result in assay [9] and in assay [6] was “inactive” throughout.
As to `CC(C)C[C@H]1C(=O)N2CCC[C@H]2[C@]2(O)O[C@](NC(=O)[C@@H]3C[C@@H]4c5cccc6[nH]cc(c56)C[C@H]4N(C)C3)(C(C)C)C(=O)N12`, the molecule was called inactive in [7] and in assay [8]. The Potency entry in assay [4] is “inactive”.
Turning to `Oc1cc[c]([Hg][Cl])cc1`, the Potency in assay [9] is 8.09 µM (active) and 9.07 µM (active).
In the case of `C=CCC1([C@@H](C)CCC)C(=O)NC(=O)NC1=O`, the Potency result in assay [9] and in assay [6] was “inactive” each time.
On to `O=P1(N(CCCl)CCCl)NC(OO)CCO1` (configuration not stated), for which the Potency result in assay [9] and in [6] was “inactive” throughout.
For `Cc1nnc2n1-c1sc(Br)cc1C(c1ccccc1Cl)=NC2`, the Potency entry in [9] and in assay [4] was “inactive” each time. Also, the outcome in assay [7] and in [8] was inactive.
Turning to `COc1cc(C[C@H](C)N)c(OC)cc1Br`, in assay [9], the Potency entry was “inactive”.
Same read-out and setting: in the case of `CN1CCN=C(c2ccccc2)c2cc(Cl)ccc21` it was “inactive”.
